Assay results taken from PubChem BioAssay AID1159580 (chemical genetic matrix, 2015).
The campaign covered roughly 5,500 compounds. About 2,000 (36%) were called active. About 18% were inconclusive and are not listed. Rule as the data show it: active = normalized growth mostly below about 0.91 (no sharp cut-off); inconclusive = no clear call, values can overlap the other calls; inactive = mostly above about 0.92. This is one part of the list.

Experiment: chemical genetic growth profiling, strain panel (AID 1159580);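 also: tested at 20 µM; growth read once vehicle control cultures reached saturation at 30 °C; 1 = growth at the plate median or of vehicle wells; lower values mean less growth of the strain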
Conditions: S. cerevisiae deletion strains, growth OD

Measured: normalized growth

NC/C=C/C(=O)O
inactive: locus YAL013W, strain DEP1, hits give low values 1.02 | locus YAL021C, strain ccr4, hits give low values 0.968 | locus YAL026C, strain drs2, hits give low values 0.997 | locus YAL030W, strain snc1, hits give low values 1 | locus YAL040C, strain CLN3, hits give low values 0.998 | locus YBL061C, strain skt5, hits give low values 1.01 | locus YBR009C, strain hhf1, hits give low values 1.01 | locus YBR021W, strain FUR4, hits give low values 1.01 | locus YBR023C, strain chs3, hits give low values 1 | locus YBR171W, strain sec66, hits give low values 0.985 | locus YBR229C, strain ROT2, hits give low values 1.01 | locus YBR231C, strain swc5, hits give low values 1.02 | locus YBR279W, strain paf1, hits give low values 1.01 | locus YCL011C, strain gbp2, hits give low values 0.983 | locus YCL016C, strain dcc1, hits give low values 1.01 | locus YCL029C, strain bik1, hits give low values 1.02 | locus YCL061C, strain MRC1 (second series), hits give low values 1 | locus YCL061C, strain MRC1, hits give low values 0.987 | locus YCL069W, strain vba3, hits give low values 0.992 | locus YCR088W, strain abp1, hits give low values 0.986 | locus YDL005C, strain med2, hits give low values 1.01 | locus YDL035C, strain GPR1, hits give low values 1.04 | locus YDL040C, strain nat1, hits give low values 1 | locus YDL074C, strain BRE1, hits give low values 0.986 | locus YDL101C, strain DUN1, hits give low values 1 | locus YDL134C, strain PPH21, hits give low values 1.01 | locus YDL185W, strain tfp1, hits give low values 1.02 | locus YDL192W, strain arf1, hits give low values 1.01 | locus YDR001C, strain nth1, hits give low values 0.987 | locus YDR069C, strain doa4, hits give low values 1.03 | locus YDR101C, strain arx1, hits give low values 1.02 | locus YDR137W, strain rgp1, hits give low values 1.01 | locus YDR150W, strain NUM1, hits give low values 1.01 | locus YDR159W, strain sac3, hits give low values 1.02 | locus YDR162C, strain NBP2, hits give low values 0.986 | locus YDR195W, strain ref2 1.01 | locus YDR297W, strain sur2, hits give low values 1.01 | locus YDR318W, strain mcm21, hits give low values 1.05 | locus YDR334W, strain swr1, hits give low values 1 | locus YDR335W, strain msn5, hits give low values 1.01 | locus YDR363W, strain ESC2, hits give low values 0.999 | locus YDR388W, hits give low values 1.01 | locus YDR392W, strain spt3, hits give low values 0.965 | locus YDR502C, strain sam2, hits give low values 0.999 | locus YEL003W, strain gim4, hits give low values 0.99 | locus YEL037C, strain rad23, hits give low values 0.982 | locus YEL061C, strain CIN8 (second series), hits give low values 0.99 | locus YEL061C, strain CIN8, hits give low values 1.01 | locus YER002W, strain NOP16, hits give low values 0.975 | locus YER015W, strain faa2, hits give low values 1.01 | locus YER016W, strain bim1, hits give low values 1.02 | locus YER110C, hits give low values 1.02 | locus YER111C, strain swi4, hits give low values 0.98 | locus YER155C, strain BEM2 (second series), hits give low values 1.01 | locus YER155C, strain BEM2, hits give low values 0.999 | locus YER167W, strain BCK2, hits give low values 1.05 | locus YFR010W, strain ubp6, hits give low values 1.01 | locus YGL078C, strain dbp3, hits give low values 0.994 | locus YGL086W, strain mad1, hits give low values 1.04 | locus YGL167C, strain pmr1, hits give low values 1.01 | locus YGL173C, strain kem1, hits give low values 1.01 | locus YGL227W, strain vid30, hits give low values 0.988 | locus YGL240W, strain doc1, hits give low values 1.02 | locus YGL248W, strain PDE1, hits give low values 1.01 | locus YGL253W, strain hxk2, hits give low values 1 | locus YGR078C, strain PAC10, hits give low values 1.01 | locus YGR135W, strain pre9, hits give low values 0.996 | locus YGR229C, strain SMI1, hits give low values 1.01 | locus YGR252W, strain gcn5, hits give low values 1.03 | locus YHR013C, strain ard1, hits give low values 0.999 | locus YHR027C, strain rpn1, hits give low values 1.01 | locus YHR030C, strain SLT2, hits give low values 1.01 | locus YHR079C, strain IRE1 (second series), hits give low values 1.01 | locus YHR094C, strain hxt1, hits give low values 1.01 | locus YHR129C, strain ARP1, hits give low values 1.02 | locus YHR142W, strain chs7, hits give low values 0.975 | locus YHR200W, strain rpn10, hits give low values 1.02 | locus YIL066C, strain RNR3, hits give low values 1.02 | locus YIL073C, strain SPO22, hits give low values 1.13 | locus YIL125W, strain kgd1, hits give low values 1.01 | locus YIR030C, strain dcg1, hits give low values 1.02 | locus YJL092W, strain hpr5, hits give low values 0.984 | locus YJL095W, strain BCK1 (second series), hits give low values 1.01 | locus YJL095W, strain BCK1, hits give low values 1.03 | locus YJL115W, strain asf1, hits give low values 0.994 | locus YJL129C, strain trk1, hits give low values 0.994 | locus YJL134W, strain LCB3, hits give low values 1.01 | locus YJL154C, strain vps35, hits give low values 0.987 | locus YJL164C, strain tpk1, hits give low values 0.989 | locus YJL166W, strain qcr8, hits give low values 1.02 | locus YJL168C, strain set2, hits give low values 1 | locus YJL187C, strain SWE1 (second series), hits give low values 1.01 | locus YJL187C, strain SWE1, hits give low values 1.02
